GDH-TPI counter: GDH-TPI coupled enzyme inhibition counter-screen; 360,000 tested, 1.2% active; AID 588335; inhibition, % at 4.8 µM; GDH-TPI coupled enzyme counterscreen, NADH absorbance; in the data active = inhibition above about 30%
UGM FP inh: blocks M. tuberculosis UGM enzyme | inhibition, % at 10 µM | purified UGM, fluorescence polarization probe displacement | 320,000 tested, 0.06% active | P9WIQ1 | AID 504406; in the data active = inhibition above about 10%, passing the limit was not always enough
RecA splice inh: blocks M. tuberculosis RecA intein splicing; cell-free RecA intein splicing, fluorescence; inhibition, % (test concentration not listed); 290,000 tested, 0.75% active; AID 2221; in the data active = inhibition above about 30%
FBA Mtb inh: inhibits M. tuberculosis FBA enzyme. 360,000 tested, 2.3% active. purified M. tuberculosis FBA, fluorescence read-out. AID 588726. P9WQA3. inhibition, % at 1 µM; in the data active = inhibition above about 27%
Target sequence (P9WQA3 whole entry, looked up): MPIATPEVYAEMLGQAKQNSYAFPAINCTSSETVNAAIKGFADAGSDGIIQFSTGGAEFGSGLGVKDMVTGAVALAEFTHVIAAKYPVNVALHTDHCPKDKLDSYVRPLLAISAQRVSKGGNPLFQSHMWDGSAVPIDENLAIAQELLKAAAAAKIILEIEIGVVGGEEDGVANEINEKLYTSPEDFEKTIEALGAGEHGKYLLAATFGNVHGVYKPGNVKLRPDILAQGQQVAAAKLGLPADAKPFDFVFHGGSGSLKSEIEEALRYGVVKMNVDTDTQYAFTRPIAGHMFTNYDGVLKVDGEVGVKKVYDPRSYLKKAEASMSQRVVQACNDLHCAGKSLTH
Mtb betalactam: beta-lactam sensitization of Mtb H37Rv. M. tuberculosis H37Rv growth with meropenem, percent inhibition. inhibition, % at 25 µM. 330,000 tested, 0.27% active;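 also: growth measured after seven days incubation then overnight dye step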
Rv3671c protease: inhibits the M. tuberculosis serine protease Rv3671c; 320,000 tested, 0.048% active; P9WHR9; inhibition, % at 5.96 µM; in the data active = inhibition above about 38%;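 also: extracellular domain of Rv3671c used as enzyme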
GFP chromophore: counter-screen: blocks GFP chromophore formation; shares compounds with RecA splice inh; cell-free GFP chromophore formation, fluorescence; EC50, µM; 2,100 tested, 83% active
Each line names hits and unclear results; the compound was inactive in the other large screens (follow-up assays come after a bar, where shown). This is a sample that favours compounds with a hit; in the whole collection about 4% have one here. Unless noted, no rule for the calls is given here.

Cc1c(N=C2C=CC(=O)c3ccccc32)c(=O)n(-c2ccccc2)n1C	RecA splice inh 72.3 (no result: UGM FP inh, Mtb betalactam, Rv3671c protease) | GFP chromophore 1.81
C=CCNC(=O)c1cnn(-c2ccccc2)c1-c1ccccc1	none
Cc1cccn2c(=O)nc(SCC(=O)Nc3ccc4c(c3)OCCO4)nc12	none
Cc1ccc(-n2c(N)c(C#N)c(-c3ccccc3)c(C#N)c2=O)cc1	none
CC(C)(C)c1ccc(S(=O)(=O)/N=C2\C=C(NS(=O)(=O)c3ccccc3)C(=O)c3ccccc32)cc1	RecA splice inh 63 | GFP chromophore 7.9
CCSCC(C)(C)n1[nH]c2ccccc2c1=O	none (no result: UGM FP inh, RecA splice inh, Mtb betalactam, Rv3671c protease)
O=C(NCc1ccc2c(c1)OCO2)c1nc(S(=O)(=O)Cc2ccccc2F)ncc1Cl	RecA splice inh 37.2 | GFP chromophore 8.85
FC(F)(F)c1cnc(Sc2nnc(-c3cccs3)n2CC2CCCO2)c(Cl)c1 (stereo not drawn)	none
CCCC1Cc2[nH]c(=O)c(C#N)cc2CO1 (stereo not drawn)	FBA Mtb inh 126
C/C(=N\NC(=O)COc1ccc(C#N)cc1)c1ccc(N2CCOCC2)cc1	none
S=C(NCCc1ccccc1)N1Cc2ccccc2-n2nncc2C1	none (no result: UGM FP inh, RecA splice inh, Mtb betalactam, Rv3671c protease)
COc1ccc(-c2cc(C(=O)c3c(N)n(C)c(=O)n(C)c3=O)c3ccccc3n2)cc1	GDH-TPI counter 35
Cc1nn(-c2ccccc2)c(Cl)c1C1C(C#N)=C(N)Oc2c1c(C)nn2-c1ccccc1 (stereo not drawn)	none
CCCCCCCCCCOC(=O)Cn1c(COc2ccc(OC)cc2)[n+](C)c2ccccc21	RecA splice inh 42 | GFP chromophore 11
CC(Oc1ccc(Br)cc1)C(=O)NCC1(N2CCCCC2)CCCCC1 (stereo not drawn)	none (no result: RecA splice inh)
CCCc1nn(C)c2c1C(c1ccncc1)C(C#N)=C(N)O2 (stereo not drawn)	RecA splice inh 64.3 | GFP chromophore 29.5
O=S(=O)(Nc1c(O)ccc2ccccc12)c1cccc2ccccc12	RecA splice inh 84 | GFP chromophore 4.3
CCCCCCCCCCOC(=O)Cn1c(COc2ccccc2)[n+](C)c2ccccc21	RecA splice inh 47 | GFP chromophore 12
O=C1C(Cl)=C(N2CCCCC2)C(=O)N1c1ccccc1	RecA splice inh 40.9 (no result: Mtb betalactam) | GFP chromophore 8.78
O=C1CC(c2ccccc2)n2nc(N3C(=O)CCC3=O)nc2N1 (stereo not drawn)	none
CCC(C)OC(=O)c1c(N)n(Cc2cccs2)c2nc3ccccc3nc12 (stereo not drawn)	FBA Mtb inh 137
Cc1[nH]n2c(=O)cc(C(C)C)nc2c1-c1ccccc1	none
Cc1ccc(OCCn2cnc3cc([N+](=O)[O-])ccc3c2=O)cc1	none
Cc1cc2c3c(c1)C(C)CC(C)(C)N3C(=O)C2=C(C#N)C#N (stereo not drawn)	RecA splice inh 38.9 | GFP chromophore 3.74
CCCCn1c(=O)[nH]c(=O)c2c1nc(-c1ccc(C#N)cc1)n2C1CCCC1	FBA Mtb inh 166
COc1cc(Br)c(C(=O)c2nccc3cc(OC)c(OC)cc23)cc1OC	RecA splice inh 84 | GFP chromophore 0.75
CC(C)(C)OC(=O)N/N=C\C=C\c1ccc2c(c1)OCO2	none (no result: RecA splice inh)
COC(=O)C1(CC2CC(c3ccncc3)=NO2)CCN(C(=O)OC(C)(C)C)CC1 (stereo not drawn)	none
O=C(NN=c1c(=O)c2ccccc2c1=O)c1ccccc1	RecA splice inh 91.3 | GFP chromophore 5.21
Nc1nnc(CC(c2ccccc2)c2ccccc2)s1	none
O=C(Nc1ccccc1N1CCCCC1)C1=COCCO1	none (no result: RecA splice inh)
Cc1[nH]n(-c2ccccc2)c(=O)c1/C=N\NC(=O)C1COc2ccccc2O1 (stereo not drawn)	RecA splice inh 38.1 | GFP chromophore inactive
Cc1nc(N)sc1N=Nc1ccc(Br)cc1	none
CCc1ccc2oc(-c3ccc(OC)cc3)cc(=Nc3cccc(C(=O)O)c3)c2c1	FBA Mtb inh active
COC(=O)c1ccc2c(c1)C(C)(C)C(/C=C/c1ccccc1O)=[N+]2C	none (no result: RecA splice inh)
Cc1ccc(-c2nc(P(=O)(c3ccccc3)c3ccccc3)c(N3CCOCC3)o2)cc1	none
CCC(CC)C(=O)N(C)c1c(C)nc2c(OCc3ccc(Cl)cc3)cccn12	none (no result: UGM FP inh, RecA splice inh, Mtb betalactam, Rv3671c protease)
Cc1nn(-c2ccccc2)c2c1C1(C(=O)N3c4c(cccc41)C(C)CC3(C)C)C(C#N)=C(N)O2 (stereo not drawn)	RecA splice inh 49.2 | GFP chromophore 9.67
COc1cc(C(=O)c2nccc3cc(OC)c(OC)cc23)c([N+](=O)[O-])cc1OC	GDH-TPI counter 38, RecA splice inh 95 | GFP chromophore 0.39
Cc1nn(-c2ccccc2)c2c1C(c1ccncc1)C(C#N)=C(N)O2 (stereo not drawn)	RecA splice inh 37.6 | GFP chromophore 17.2
Cc1nc2ccccn2c1C(=O)N/N=C/c1ccccc1	none
O=C(Nc1ccc(S(=O)(=O)N2CCCC2)cc1)c1ccc([N+](=O)[O-])o1	none (no result: RecA splice inh)
COc1cc(-n2nc(C)c3c2OC(N)=C(C#N)C3c2ccccc2)c(Cl)c(Br)c1O (stereo not drawn)	RecA splice inh 72.3 | GFP chromophore 20.3
COc1cccc(NC(=O)CSc2c3c(nc4ccccc24)CCCC3)c1	RecA splice inh 70 | GFP chromophore 24
Cc1cccc2sc(N(CCN(C)C)C(=O)/C=C/c3cccs3)nc12	none
O=C(NCc1ccc2c(c1)OCO2)c1nc(S(=O)(=O)Cc2ccccc2)ncc1Cl	RecA splice inh 53.3 | GFP chromophore 14.4
O=c1cc(C23CC4CC(CC(C4)C2)C3)[nH][nH]1	RecA splice inh 90.6 | GFP chromophore 10
COc1cccc(C(c2c(C)[nH]n(-c3ccccc3)c2=O)c2c(C)[nH]n(-c3ccccc3)c2=O)c1OC	RecA splice inh 93.7 | GFP chromophore 1.77
CCOC(=O)c1ccc(CC2S/C(=C(\C#N)C(C)=O)NC2=O)cc1 (stereo not drawn)	RecA splice inh 82 | GFP chromophore inactive
CC(=O)Nc1cccc(NC(=O)COC(=O)C2CC3CCCC(C2)C3=O)c1 (stereo not drawn)	none
Cc1nc2ccccc2c2c1C(=O)NC2=O	RecA splice inh 60 (no result: GDH-TPI counter, FBA Mtb inh)
CCCCN(C(=O)C1CC(=O)N(c2ccc3c(c2)OCCO3)C1)c1c(N)n(CCC)c(=O)[nH]c1=O (stereo not drawn)	none (no result: RecA splice inh)
O=C(COc1ccc2ccccc2c1)Nc1cccc2cccnc12	none
CCCCNC(=O)Oc1ccc(C(=O)N2c3ccccc3NC(=O)C2C)cc1 (stereo not drawn)	none
CC1=NN(c2nc(-c3ccccc3)cs2)C(=O)C1	RecA splice inh 65.7 | GFP chromophore 8.54

Assay outcomes from PubChem.
